Reference: PubChem BioAssay AID2284377 (EPA ToxCast)
Results filed as inconclusive are left out. The source made the active and inactive calls. The calls were made as follows: active = hit-call score of the fitted dose curve at least 0.9, where 1 is the maximum; inconclusive = response in the unintended direction; inactive = score below 0.9.

target: Estrogen receptor (Homo sapiens) (UniProt P03372); assay: ERF_TW_NR_COA_hESR1: Eurofins (ERF) Nuclear Receptor (NR) Functional Coactivator Assay for human Estrogen Receptor alpha (ERa) Agonism
Procedure: ERF_TW_NR_COA_hESR1 is a biochemical, single-readout assay that uses extracted gene-proteins in a cell-free assay. Measurements were taken 0.16 hours after chemical dosing in a 96-well plate. See ERalpha Human Estrogen NHR Functional Agonist Coactivator Assay, Panlabs.ERF_TW_NR_COA_hESR1 is an assay component calculated from the ERF_TW_NR_COA_hESR1 assay. It is designed to measure FRET using a type of binding reporter as detected by fluorescence intensity of estriol with fluorimetry technology.Data from the assay component ERF_TW_NR_COA_hESR1 was analyzed at the assay endpoint, ERF_TW_NR_COA_hESR1, in the positive analysis fitting direction relative to DMSO as the negative control and baseline of activity. Using a type of binding reporter, gain-of-signal activity can be used to understand changes in binding as they relate to gene ESR1. To generalize the intended target to other relatable targets, this assay endpoint is annotated to the nuclear receptor intended target family, where the subfamily is steroid.
Test compound and/or vehicle is incubated with the 7 nM estrogen receptor alpha (ERalpha)-LBD and coactivator peptide for 10 minutes at RT. Determination of the amount of complex formed is read spectrofluorimetrically at 520 nm/490 nm. Test compound-induced increase fluorescence by 50 percent or more (>/=50%) relative to the 1 uM Estriol response indicates possible ERalpha receptor agonist activity.

Chain of Estrogen receptor (Homo sapiens) (P03372 whole entry, looked up): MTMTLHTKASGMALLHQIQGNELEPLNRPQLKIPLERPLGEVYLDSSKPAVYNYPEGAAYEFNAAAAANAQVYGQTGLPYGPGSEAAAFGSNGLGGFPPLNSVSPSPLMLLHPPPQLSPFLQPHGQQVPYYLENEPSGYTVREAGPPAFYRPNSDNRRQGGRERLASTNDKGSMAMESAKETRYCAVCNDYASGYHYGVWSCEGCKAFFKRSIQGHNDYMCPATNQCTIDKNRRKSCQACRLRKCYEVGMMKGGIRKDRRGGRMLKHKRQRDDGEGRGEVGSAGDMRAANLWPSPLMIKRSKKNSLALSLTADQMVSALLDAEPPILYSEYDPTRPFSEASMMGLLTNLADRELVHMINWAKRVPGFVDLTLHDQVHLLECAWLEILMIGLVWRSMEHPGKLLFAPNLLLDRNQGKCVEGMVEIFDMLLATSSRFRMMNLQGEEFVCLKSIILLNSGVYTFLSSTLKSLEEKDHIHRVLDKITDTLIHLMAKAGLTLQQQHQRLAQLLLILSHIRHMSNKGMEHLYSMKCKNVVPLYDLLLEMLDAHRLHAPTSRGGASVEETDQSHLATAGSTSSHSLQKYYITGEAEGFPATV

Compound | outcome | AC50
OCC(F)(F)OC(F)(F)C(F)(F)OC(F)(F)C(F)(F)OC(F)(F)F | inactive | –
OCC(F)(F)OC(F)(F)C(F)(F)OC(F)(F)C(F)(F)OC(F)(F)CO | – | 3.43 µM (active)
NS(=O)(=O)C(F)(F)C(F)(F)C(F)(F)C(F)(F)C(F)(F)C(F)(F)C(F)(F)C(F)(F)F | inactive | –
